Compound activity as filed in PubChem BioAssay.
D2 ag-1 – D2 dopamine receptor (human) agonism. P14416. HEK293 T-REx D2 cells, calcium flux agonist mode. activation, % at 2 µM. 340,000 compounds, 0.53% hits;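 active = activation over 3 SD above normal in the single-dose calcium agonist read, cut at about 30% in these data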; also: 0% is about no effect
Target sequence (P14416 whole entry, looked up): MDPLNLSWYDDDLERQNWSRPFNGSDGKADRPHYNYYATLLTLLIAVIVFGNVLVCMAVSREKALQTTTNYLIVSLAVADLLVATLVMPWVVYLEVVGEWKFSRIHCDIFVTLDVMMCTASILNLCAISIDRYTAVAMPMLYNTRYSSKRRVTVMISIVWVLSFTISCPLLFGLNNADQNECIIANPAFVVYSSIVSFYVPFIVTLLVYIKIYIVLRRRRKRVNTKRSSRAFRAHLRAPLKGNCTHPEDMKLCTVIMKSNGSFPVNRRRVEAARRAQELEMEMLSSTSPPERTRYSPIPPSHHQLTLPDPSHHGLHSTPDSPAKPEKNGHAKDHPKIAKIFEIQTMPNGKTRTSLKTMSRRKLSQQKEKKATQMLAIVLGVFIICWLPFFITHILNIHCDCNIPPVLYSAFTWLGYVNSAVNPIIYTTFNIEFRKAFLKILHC
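Tetracycline-induced HEK293 T-REx cells with force-coupled D2 receptor, plated overnight at 30 C, loaded with no-wash calcium dye. After a 10 s baseline, compound was pin-added and calcium flux read kinetically for 180 s; calcium rises flagged agonists.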
D2 ag-2 – activates the human D2 dopamine receptor. P14416. DiscoveRx PathHunter D2 beta-arrestin, luminescence, 90 min; 100% = 57 uM dopamine signal. activation, % (no concentration beside the values). 360,000 compounds, 0.084% hits; in the data active = activation above about 40%; inconclusive = between about 15% and that limit
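Agonist mode: compounds alone added to overnight-plated D2 PathHunter cells for 90 min at 37 C, with 57 uM final dopamine (EC100) defining full response. Beta-arrestin recruitment detected by chemiluminescent reagent, read after 1 h at ambient temperature.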
D2 antagonist – antagonizes the human D2 dopamine receptor; P14416; HEK293 TREx D2 cells, calcium flux, dopamine EC80; inhibition, % at 10 µM; 340,000 compounds, 2% hits; AID 485344; in the data active = inhibition above about 30%; inactive = below that, where a call was filed; also: 0% is about no effect
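Calcium flux kinetic readout in an inducible HEK293 TREx D2 line plated overnight at 30 C. After 180 s compound exposure, an EC80 dopamine challenge follows with another 180 s kinetic read to detect antagonism.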
D2 PAM-1 – positively modulates the human D2 dopamine receptor allosterically; P14416; HEK293 T-REx D2, calcium flux, EC20 dopamine potentiation; potentiation, % at 10 µM; 340,000 compounds, 0.34% hits; AID 485347;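 active = potentiation over 3 SD above the plate norm, cut at about 30% in these data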; also: 0% is about no effect
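Potentiation of an EC20 dopamine calcium response measured kinetically over 180 s, after a preceding 180 s compound-only read flagging agonists. Cells: inducible Hek293 Trex D2 line, 4000/well, cultured overnight at 30 C before dye loading.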
D2 PAM-2 – potentiates the human D2 dopamine receptor allosterically; potentiation, % (no concentration beside the values); DiscoveRx D2 beta-arrestin cells, luminescence, 90 min; 100% = 57 uM dopamine signal; 360,000 compounds, 0.23% hits; AID 624464; in the data active = potentiation above about 50%; inconclusive = mostly about 30% to 49%
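PathHunter beta-arrestin assay in DiscoveRx D2 cells. Compounds were added with an EC20 of dopamine (50 nM final) for 90 min at 37 deg C. Luminescence was read 1 h after detection reagent, with 57 uM dopamine as the EC100 control.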
Numbers without * were called inactive; u = inconclusive; x = no result given. An excerpt weighted towards active compounds, which were near 2.4% of everything screened.

SMILES	D2 ag-1	D2 ag-2	D2 antagonist	D2 PAM-1	D2 PAM-2
CCN(C(=O)N(CC)c1ccccc1)c1ccccc1	-0.5	4.8	42.5*	-9.6	-0.3
CCCCC1=CC2=C(c3ccco3)C(=O)C(C)(OC(=O)c3ccc(OC)cc3)C(=O)C2=CN1Cc1ccc2c(c1)OCO2 (configuration not stated)	-0.2	-0.1	33.2*	-0.3	-16.1
CC1CCCC(C)N1C(=O)c1ccc(S(=O)(=O)NCc2ccco2)cc1 (configuration not stated)	-2.9	-0.3	36.7*	x	-6.2
CN(C)S(=O)(=O)c1ccc(-c2csc(N/N=C/c3ccc(O)cc3)n2)cc1	-0.1	u	-7.6	0.9	56.8*
CCC(C(=O)Nc1ccc2c(c1)OCCO2)n1nnc2ccccc2c1=O (configuration not stated)	0.0	-2.0	9.4	-8.0	11.1
Cc1cccnc1NC1CCCCC1	1.0	0.6	-1.6	2.8	-13.1
CCOC(=O)Cc1ccc(NC(=O)N(Cc2ccc(OC)cc2)C2CCN(C(C)=O)CC2)cc1	1.6	x	x	x	x
CCC(C)(C)NC(=O)CN(Cc1ccc2c(c1)OCO2)C(=O)CCC(=O)Nc1nccs1	-0.7	-2.0	40.8*	3.6	-6.6
O=C(NNC(=S)NCc1ccco1)c1ccc(Cl)s1	0.1	-2.6	32.7*	2.6	10.1
CCOc1ccc(OCC(O)CN2CCc3ccccc3C2)cc1 (configuration not stated)	3.1	-0.6	50.1*	-22.4	-9.3
CCCCCCC(C)NC(=S)Nc1cc(S(=O)(=O)N(C)C)ccc1C (configuration not stated)	1.4	-1.4	92.2*	-27.1	-41.2
Cc1nn(-c2ccccc2)c(-n2cccc2)c1C(=O)N1CCN(c2ccccc2)CC1	-0.3	x	x	-5.6	x
Cc1ccc(C)c(CN2C(=O)C3(c4ccccc42)N(c2ccc(Cl)cc2)C(=O)CS3(=O)=O)c1 (configuration not stated)	-0.8	x	x	-5.7	x
CCOc1ccc(N2CC(C(=O)NCc3ccc4c(c3)OCO4)CC2=O)cc1 (configuration not stated)	-0.2	-4.0	36.0*	4.6	-16.4
CCc1cccc(NC(=O)c2cc3c(=O)n(Cc4ccc(OC)cc4)ccc3nc2C)c1	1.4	x	x	-6.8	x
C=CCn1c(=O)[nH]c2nc3cc(N=CN(C)C)c(C)cc3nc2c1=O	30.5*	-4.2	-6.3	3.5	-11.0
COc1ccc(OC)c(CNC(=O)c2ccc(NC(=O)c3nsc4ccccc34)cc2)c1	0.4	x	x	-9.4	x
COc1ccc(CCNC(=O)C2C3CCC(C3)C2C(=O)O)cc1OC (configuration not stated)	0.2	7.2	-3.7	3.8	-2.8
Cc1cc(C)c(C)c(OCc2nc(-c3cccnc3)no2)c1	-0.4	-2.4	-7.0	32.6*	-31.0
Cc1cc(C)c(-c2n[nH]c3c2C(c2ccccc2F)N(Cc2ccco2)C3=O)c(O)c1 (configuration not stated)	2.3	x	x	7.0	x
NC1=NC2(CCN(Cc3ccccc3)CC2)n2c(nc3ccccc32)N1	-0.5	-1.8	43.2*	-32.1	-16.4
O=C(NC1CCCC1)C(c1ccc(Cl)cc1)N1CCOCC1 (configuration not stated)	-0.9	-5.7	32.0*	-2.5	-5.8
COc1cc(C=O)ccc1OCCSc1ccc(C)cc1	-0.7	1.1	-4.3	-1.4	-2.4
CSc1ccc2c(c1)N(CCC1CCCCN1C)c1ccccc1S2 (configuration not stated)	1.5	-3.5	98.1*	-28.6	-30.7
CC1=C(C#N)C(=O)NC(=O)/C1=C/c1ccc(-c2ccc(S(N)(=O)=O)cc2)o1	0.7	9.8	9.1	36.6*	28.6
SMILES	D2 ag-1	D2 ag-2	D2 antagonist	D2 PAM-1	D2 PAM-2
Clc1ccc(OCCCNCc2ccccc2)c2ccccc12	4.2	-0.9	41.5*	-29.7	-15.2
O=C(CNCc1ccco1)Nc1ccc(Oc2ccccc2)cc1	-1.1	-0.1	-7.2	1.8	-11.5
COc1ccccc1C1CCN(Cc2ccccc2Cl)CC1	3.0	-0.2	91.9*	-32.5	-14.8
O=C(C[n+]1ccccc1)N/N=C/c1ccccc1Cl	0.4	5.0	35.9*	-19.8	-0.9
CC1CCN(CCCCOc2ccc(C(=O)c3ccccc3)cc2)CC1	x	-3.1	x	-19.8	-15.3
Cc1ccc(C(=O)Nc2nnc(SCc3cc(=O)c4c(C)ccc(C)c4[nH]3)s2)cc1	0.5	x	x	-7.1	x
Cc1cc(Oc2ccc(C#N)cc2)nc(NCc2ccccc2)n1	1.1	-0.8	42.4*	28.4	-5.2
Cc1ccc(CCNC(=O)c2cn(C)c3ccc(S(=O)(=O)N4CCC(C)CC4)cc3c2=O)cc1	0.4	x	x	7.5	x
CCOc1ncccc1C(=O)Nc1nnc(C2CC2)s1	2.3	0.3	-26.8	37.0*	-22.7
Cc1nc(N2CCOCC2)c(C#N)c2c1COC(C)(C)C2	0.2	-3.7	-6.3	32.6*	1.6
O=C(Nc1ccnn1C1CCN(Cc2ccccc2)CC1)C1CCCC1	-0.1	-2.9	14.8	-13.6	-39.3
COCCNC(=S)N(CCc1c(C)[nH]c2ccc(F)cc12)Cc1cccs1	2.0	-0.5	30.0*	-0.8	-11.7
CC1CCCCN1C(=O)Cn1nnc(-c2cccnc2)n1 (configuration not stated)	0.9	-1.2	31.9*	-1.7	-3.6
Cc1oc2cc3oc(=O)c(CCC(=O)NCCCC(=O)O)c(C)c3cc2c1C	0.2	-3.9	33.3*	-6.9	-11.9
COc1ccccc1NC(=O)C1=C(C)Nc2c(C(=O)Nc3ccc(C)cc3)cnn2C1c1cccc(OC)c1OC (configuration not stated)	0.0	x	x	2.5	x
Cc1cc(C(=O)N2CCc3ccccc32)n(-c2ccccc2)n1	1.9	-7.2	37.1*	5.2	6.9
CC1CN(C(=O)N2CCC(C(=O)NCCCc3ccccc3)CC2)c2cc(Cl)ccc2O1 (configuration not stated)	1.3	x	x	0.4	x
CN1CCN(S(=O)(=O)c2cccc(C(=O)Oc3ccc(C(C)(C)C)cc3)c2)CC1	0.7	-1.1	34.3*	5.0	-6.8
CCc1cccc(-n2nnc(-c3nsc(NC(=O)c4cccs4)n3)c2C)c1	0.1	x	x	8.1	x
COc1ccc(Cl)cc1NC(=O)CN(C)C(=O)c1ccc(C)s1	-0.5	-0.3	-0.6	3.0	-3.1
COc1ccccc1/C=C1\SC(=S)N(Nc2nc(C)cc(C)n2)C1=O	0.5	-1.7	-13.2	3.2	-15.1
O=C(Cn1c(=O)n(Cc2ccc(C(=O)NCc3ccccc3Cl)cc2)c(=O)c2ccccc21)Nc1ccc(F)c(Cl)c1	-0.7	x	x	x	x
CCc1nn(CC(=O)NCCC(C)C)c(=O)c2cc3occc3n12	x	x	x	12.8	x
CCCC1(C(=O)OC)NC(c2cccc(F)c2)C2C(=O)N(CC)C(=O)C21 (configuration not stated)	1.1	-4.2	30.8*	-8.3	-5.3
Brc1ccccc1CN1CCN(Cc2c[nH]c3ccccc23)CC1	x	-5.3	x	x	-15.1
CCOc1ccc(-c2cc3nc(C4CCN(C(=O)OC(C)(C)C)CC4)c(C(=O)Nc4ccc(C)cc4C)cn3n2)cc1	-0.1	x	x	2.2	x
CCOc1ccc(C(=O)c2cn(CC(=O)Nc3cc(OC)cc(OC)c3)c3ccc(F)cc3c2=O)cc1	1.1	x	x	-9.5	x
